Screening data: PubChem, National Center for Advancing Translational Sciences (NCATS)
DRD3 agonist: D3 dopamine receptor (human) agonism; actives 0.58% (n = 410,000); max activation, %; P35462; D3R DiscoveRx beta-arrestin cells, luminescence, 90 min; in the data active = max activation above about 30%; note: 0% is about no effect
Target sequence (P35462 whole entry, looked up): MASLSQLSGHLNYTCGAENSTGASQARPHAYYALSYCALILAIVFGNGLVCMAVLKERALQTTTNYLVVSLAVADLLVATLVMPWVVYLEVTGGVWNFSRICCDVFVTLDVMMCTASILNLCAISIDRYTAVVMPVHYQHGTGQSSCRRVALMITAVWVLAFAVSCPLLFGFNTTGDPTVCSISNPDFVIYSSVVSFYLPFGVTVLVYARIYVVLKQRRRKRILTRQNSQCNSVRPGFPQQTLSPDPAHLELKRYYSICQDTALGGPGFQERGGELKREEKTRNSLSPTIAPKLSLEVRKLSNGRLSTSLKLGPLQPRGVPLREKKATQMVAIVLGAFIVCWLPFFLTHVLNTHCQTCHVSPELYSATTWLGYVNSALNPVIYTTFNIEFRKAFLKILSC
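Agonist mode: compounds and dopamine controls were applied to plated cells for 90 min at 37 degrees C after an overnight attachment at 1500 cells/well. Luminescent read-out followed 30 - 60 minutes at room temperature with DiscoveRx detection reagent.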
ClpP mod: qHTS Assay for Activators of ClpP. ATP-dependent Clp protease proteolytic subunit (Bacillus subtilis (strain 168)), P80244. purified B. subtilis ClpP, FRET peptide cleavage, 20 min. Potency, µM (top dose mostly 57.5 µM), for the others: at the highest dose activity change, negative = active. actives 1.9% (n = 340,000). AID 651965, 2013; active = well fitted falling curve with a large enough effect; inconclusive = small, poorly fitted or top-dose-only effect; inactive = no such curve, though single readings can be large or run the other way; note: potency is the fitted concentration of half-maximal effect; the source files actives as falling curves though it sought activators and does not explain the sign; nearly all actives have a fitted effect of over 65% in size
Target sequence (P80244 whole entry, looked up): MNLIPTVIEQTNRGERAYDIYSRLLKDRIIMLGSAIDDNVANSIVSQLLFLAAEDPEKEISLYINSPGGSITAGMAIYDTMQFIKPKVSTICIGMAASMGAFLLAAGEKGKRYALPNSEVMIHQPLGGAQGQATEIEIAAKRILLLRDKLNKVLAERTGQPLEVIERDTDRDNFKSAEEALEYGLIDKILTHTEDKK
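Buffer: 100 mM Tris/HCl pH8, 100 mM KCl, 0.05% low protease BSA, 2.5% glycerol, 0.01% Tween-20. ClpP 10 microg/mL final; 20 min RT; delta FRET normalized to ADEP and DMSO controls.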
IL-1B inflam inh: inhibitors of inflammasome signaling (IL-1 beta secretion). actives 4.7% (n = 360,000). THP-1 LPS/ATP IL-1B secretion, AlphaLISA, 16 h; stronger effect = lower value. activity change, % at 57.5 µM. AID 743279; in the data active = activity change below about -50%; inconclusive = mostly about -30% to -49%; note: % is set by controls: 0 for no effect and ±100 for the full control effect
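Secreted IL-1B measured by AlphaLISA bead assay after 16 h compound exposure of THP-1 cells; compounds (final up to 57.5 uM) added 1 h before LPS (250 ng/mL) and ATP (1.25 mM) stimulation; lower signal means less secretion.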
DRD3 antagonist: D3 dopamine receptor (human) antagonism. P35462. D3R cells, DiscoveRx beta-arrestin luminescence, antagonist mode; stronger effect = lower value. max response, negative = inhibition, %. actives 2.5% (n = 360,000); in the data active = max response below about -50%; inconclusive = no clear call, values can overlap the other calls; note: % is set by controls: 0 for no effect and ±100 for the full control effect
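Cells plated overnight at 1500 cells/well, then exposed to library compounds with dopamine controls for 90 minutes at 37 degrees C. DiscoveRx reagent added for 30–60 minutes at room temperature; luminescence read, quantitative HTS format.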
TDP1 cell noCPT: qHTS for Inhibitors of human tyrosyl-DNA phosphodiesterase 1 (TDP1): qHTS in cells in absence of CPT; DT40 Tdp1-/- hTDP1 cells, no CPT, ATP luminescence, 48 h; Potency, µM (titrated, usually from 46.2 µM), for the others: top-dose activity change, negative = growth inhibition, most hits filed as inhibitors; actives 15% (n = 420,000); note: potency is the fitted concentration of half-maximal effect; % is set by controls: 0 for no effect and ±100 for the full control effect; nearly all actives have a fitted effect of over 55% in size
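Growth kinetics read by CellTiter-Glo luminescence after ≥48 hr at 37 °C. Cells: DT40 Tdp1-/- stably carrying human TDP1, 400 per well, compound exposure in the absence of CPT (DMSO vehicle).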
DT40 TDP1 CPT: growth inhibition of DT40 Tdp1-/-;hTDP1 cells with camptothecin (screen for TDP1 inhibitors). chicken DT40 Tdp1-/-;hTDP1 cells + 20 nM CPT, ATP luminescence, 48 h. Potency, µM (titrated, usually from 46.2 µM), inactives show at the top dose activity change, negative = growth inhibition, hits mostly inhibitors. actives 12% (n = 420,000); note: potency is the fitted concentration of half-maximal effect; % is set by controls: 0 for no effect and ±100 for the full control effect; nearly all actives have a fitted effect of over 55% in size
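Chicken DT40 Tdp1-/- cells stably complemented with human TDP1 were seeded at 400 cells/well in medium containing 20 nM camptothecin, exposed to pin-transferred compounds, and grown at 37 °C for at least 48 hr. Viability was read as ATP luminescence.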
Active calls of the source: *; ? = inconclusive; . = no result shown; ! = not confirmed by another sample; [ ] = dose if it differs, or a comment. Compounds with a hit are over-represented: about 21% of the library has one in this group of screens. Unless noted, calls come from the whole dose curve; as a rule, active = well fitted inhibition curve with a large enough effect; inconclusive = small, poorly fitted or top-dose-only effect; inactive = flat fitted curve, though single readings scatter.

SMILES	DRD3 agonist	ClpP mod	IL-1B inflam inh	DRD3 antagonist	TDP1 cell noCPT	DT40 TDP1 CPT
COc1cc(/C=C/c2nc(N)nc(-c3ccccc3O)n2)cc(OC)c1OC	9	0%	7	32	10µM*	?
Cc1cccc(C)c1NC(=O)CN1CCN(CC(=O)NCC2(N3CCCCC3)CCCCC2)CC1	-10	-1%	-14	-15	12%	-3%
Brc1ccc(-c2noc3c2-c2nc(-c4ccccc4)sc2CC3)cc1	-7	?	14	28	4%	?
CCOC(=O)C(=CNc1ccc2c(c1)CCN2C(C)=O)C(=O)OCC	32*	-2%	-9	126	7.3µM*	21µM*
CCOC(=O)c1ccccc1NC(=O)c1cccs1	-1	13%	-21	25	-9%	4%
Cc1cc(NC(=O)Nc2ccc(C)c(C)c2)no1	3	.	14	-2	-102%	23µM*
COc1cccc(NC(=O)CN(C)C(=O)/C=C/c2cn(-c3ccccc3)nc2-c2ccc(C)cc2)c1	6	?	?	17	?	?
CCOc1cc(/C=C2/SC(=S)NC2=O)ccc1OC(=O)c1ccco1	6	.	-51*	6	12µM*	23µM*
CCOc1ccc2oc(C(=O)OCC(=O)N3CC(C)OC(C)C3)c(C)c2c1 (stereo unspecified)	1	4%	-1	13	?	-29%
Cc1cc(C)c(NC(=O)c2cc(S(=O)(=O)N3CCCC3)cn2C)c(C)c1	4	1%	.	.	-25%	-2%
O=C(NCc1cccc(C(F)(F)F)c1)c1ccc2sc(C3=C[C@@H](O)[C@@H](O)[C@@H](CO)O3)nc2c1	-1	-3%	13	0	12µM*	12µM*
COc1cccc(CNS(=O)(=O)c2c(C)[nH]c(C)c2C(=O)N2CCCC2)c1	4	0%	10	-2	12%	-13%
Cc1[nH]c(C)c(S(=O)(=O)N(Cc2ccccc2)C(C)C)c1C(=O)N1CCCC1	2	-1%	8	5	8%	-1%
N#CC1=C(N)Oc2cc(N)ccc2C1C1CCCCC1 (stereo unspecified)	-4	-5%	?	16	21µM*	?
O=C(OC1CCOC1=O)c1ccccc1C(=O)c1ccc(Cl)c([N+](=O)[O-])c1 (stereo unspecified)	-11	-3%	-27	?	-11%	?
N#C/C(=C(/O)c1ccc(C(=O)c2ccccc2)cc1)c1nc2ccccc2[nH]1	-10	.	1	9	-22%	2%
COc1ccc(-c2csc(NC(=O)C3CCN(c4ncnc5sc(C)c(C)c45)CC3)n2)cc1OC	47*	.	64	56	2.6µM*	2.9µM*
CCOC(=O)c1sc(=NC(=O)c2c(F)cccc2F)n(C)c1C	2	-2%	-1	-3	-18%	4%
O=C1c2cccc(-c3ccc(C(F)(F)F)cc3)c2C2CCCCN12 (stereo unspecified)	7	2%	48	24	?	?
CC(C)(CO)NCc1ccc(Br)cc1	0	.	-4	1	?	21µM*
Nn1c(SCc2cccc(F)c2)nnc1-c1ccncc1	0	-1%	8	-1	-15%	-5%
O=C(NCc1cccc(C(F)(F)F)c1)c1ccc2sc([C@H]3C[C@H](O)[C@@H](CO)O3)nc2c1	6	0%	-1	0	16µM*	?
COc1ccccc1N(O)C1CC(=O)N(c2ccc(Br)cc2)C1=O (stereo unspecified)	-7	2%	-1	-17	?	18µM*
CCNC(=O)C1(C)CCN(C(=O)c2ccccc2OC(F)(F)F)C1 (stereo unspecified)	0	2%	13	-14	1%	-9%
COc1ccc(-c2nc(Cn3c(SCc4cccc(F)c4)nc4ccncc43)c(C)o2)cc1OC	1	-5%	?	-3	?	?
SMILES	DRD3 agonist	ClpP mod	IL-1B inflam inh	DRD3 antagonist	TDP1 cell noCPT	DT40 TDP1 CPT
CCc1nnc(NC(=O)CCC(=O)N2CCN(Cc3ccc(OC)c(F)c3)CC2)s1	-1	-3%	36	4	-24%	?
Oc1cc2c(c(Cl)c1O)CCNCC2c1ccccc1 (stereo unspecified)	.	2%	39	.	8.2µM*!	8.2µM*
CC(=O)Nc1ccc(-c2ccnc3c2CC(C)(C(=O)Nc2ccc(F)c(Cl)c2)O3)cc1 (stereo unspecified)	8	4%	-62*	1	23µM*	?
O=C(NCc1cccc(C(F)(F)F)c1)c1ccc2sc([C@@H]3O[C@H](CO)[C@@H](O)[C@H]3O)nc2c1	5	-3%	12	17	?	?
COc1ccc(-c2noc(CN(C(=O)c3ccc4c(c3)OCO4)C(C)C)n2)cc1OC	-6	0%	-19	-4	?	?
O=C(Nc1ccc2c(c1)C(=O)N(CC1CCCO1)C2=O)c1cccc(Br)c1 (stereo unspecified)	-7	32µM*	0	-20	-15%	?
Cc1ccc(C2=NN(C(=O)c3ccccc3F)C(c3ccccc3F)C2)cc1 (stereo unspecified)	7	0%	-16	0	21µM*	21µM*
CC1CCN(C(=O)CN(Cc2ccc(F)cc2)S(C)(=O)=O)CC1	-1	.	-1	-7	-17%	32%
Cn1c(=O)c2c(nc(NCc3cccnc3)n2Cc2ccc(Cl)cc2)n(C)c1=O	2	3.2µM*	?	8	5.8µM*	?
O=C(COc1ccccc1-c1ccccc1)N/N=C/c1ccc2ccccc2c1	2	-20%	20	-3	0.92µM*	1.2µM*
O=C1CN(C(=O)c2ccc(Cl)c([N+](=O)[O-])c2)c2ccccc2N1	4	.	-78*	-13	-6%	-19%
O=C(O)/C=C/C(=O)N(Cc1ccccc1)Cc1ccco1	3	.	38	8	18%	17%
COc1cccc(CN2CCc3nnc(CCc4ccccc4)n3CC2)c1OC	.	.	.	.	-9%	0%[9.04 µM]
COCCn1c(SCC(=O)Nc2ccc(OC)c(S(N)(=O)=O)c2)nc2ccccc21	7	-2%	60	18	?	16µM*
Cn1c(=O)c2c(nc(CN3CCN(c4ccccc4F)CC3)n2Cc2ccccc2F)n(C)c1=O	2	-1%	.	.	5.2µM*	6.5µM*
Cc1ccc(OC(C)C(=O)Nc2ccccc2C(=O)N2CCN(C)CC2)cc1 (stereo unspecified)	-9	-2%	-12	-8	-18%	-7%
CCn1c(-c2ccc(C)cc2)n[nH]c1=S	-1	-27%	13	?	?	21µM*
CCC(=O)N1CCc2cc(S(=O)(=O)NC(CC(C)C)C(=O)NCc3cccc(OC)c3)ccc21 (stereo unspecified)	3	0%	.	.	-14%	-2%
Cc1cccc(N2CCN(C(=O)c3cnn(-c4cccc(Cl)c4C)c3C3CCNCC3)CC2)c1C	7	1%	.	.	5.2µM*	3.7µM*
